Screening data (PubChem BioAssay)
This is a sample that favours compounds with a hit; in the whole collection about 3.9% have one here.
HIF-2a block – blocks HIF-2a reporter activity; 786-0 RCC cells HIF-2a reporter, luciferase luminescence, overnight; inhibition, % at 18.8 µM; 0.72% of 360,000 active;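 active means inhibition of the luminescence signal of 40% or more relative to plate controls, in a single-dose primary screen at 18.75 µM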
TWEAK Fn14 block – TWEAK-Fn14 signaling inhibition; TWEAK-stimulated Fn14 reporter cells, luciferase luminescence, 8 h; inhibition, % at 10 µM; 2% of 360,000 active; in the data active means inhibition above about 50%
CF NFkB inh – inhibitors of cystic fibrosis induced NF-kB. AID 588850. 0.86% of 360,000 active. inhibition, % at 5 µM. KKLEB NF-kB-GFP reporter, PAF-induced, GFP fluorescence overnight;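 active means at least 50% inhibition at 5 µM, scaled per plate between neutral and stimulator controls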;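 further: PAF is a Pseudomonas aeruginosa culture filtrate used as stimulus; plate controls were PAF-stimulated DMSO wells for no effect and unstimulated DMSO wells for full effect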
Peg3 prom inh-1 – reduces Peg3 promoter-driven luciferase expression in HeLa; AID 588405; HeLa PEG-Prom luciferase reporter, luminescence, overnight; 1.7% of 360,000 active; inhibition, % at 20 µM;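 active means inhibition of at least 50% at 20 µM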
TROY NFkB inh – blocks TROY-dependent signaling in reporter cells | Q293 LMP1-TROYcd NF-kB luciferase reporter, 4 h | inhibition, % at 10 µM | 0.98% of 360,000 active | AID 1347056;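 active means compounds whose plate-normalised and pattern-corrected inhibition of the luciferase reporter signal at the single screening dose is 50% or more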
KKLEB cytotox – counter-screen for CF NF-kB inhibitors: cytotoxicity | KKLEB CF airway cells viability, ATPlite luminescence, overnight; active compounds read low; cells stimulated with P. aeruginosa culture filtrate | activity change (cytotoxicity), % at 5 µM | 0.36% of 360,000 active | AID 602141;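 active means corrected activity change at or below -50% at 5 µM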
Peg3 prom inh-2 – Peg3 promoter inhibition confirmation | shares compounds with Peg3 prom inh-1 | HeLa PEG-Prom luciferase reporter, luminescence, overnight | inhibition, % at 20 µM | 84% of 1,300 active | AID 602417;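 active means at 20 µM dose, 40% or more inhibition averaged across four replicates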
The depositor's hits bear a star; x = no result shown.

SMILES	HIF-2a block	TWEAK Fn14 block	CF NFkB inh	Peg3 prom inh-1	TROY NFkB inh	KKLEB cytotox	Peg3 prom inh-2
COc1ccc(C(=O)Nc2ccc(C(=O)NCCc3ccccc3)cc2)cc1	-31	-8	-8	-14	-24	7	x
CCOC(=O)c1cc2c(=O)n3ccccc3nc2n(C(C)C)c1=NC(=O)c1c(-c2c(F)cccc2Cl)noc1C	20	57*	-20	64*	-9	-3	43*
Cc1ccc(N=Nc2ccc(O)c3ncccc23)cc1C	-179	10	22	-79	9	-7	x
Brc1ccc(N/N=C(/N=Nc2nn[nH]n2)c2ccccc2)cc1	-57	28	23	70*	-46	-4	64*
CC(=O)NC(c1ccc(C)cc1)c1cc(Cl)c2cccnc2c1O (stereo unspecified)	26	12	-13	65*	18	3	56*
NC(N)=N/N=C/c1ccc(Cl)cc1Cl	-46	7	12	69*	2	-22	83*
COc1ccc(OC)c(-c2csc(NC(=O)Cn3[nH]c(=O)c4ccccc4c3=O)n2)c1	0	-22	-26	55*	13	4	28
CCN(C(=S)NC(=O)C1CCCC1)C1CCCCC1	-6	12	5	6	2	4	x
COc1ccccc1NC(=S)NC1CCCCCCCCCCC1	22	-8	16	55*	23	-17	91*
CC(=O)Nc1ccc(CN2CCCC(CCC(=O)NCc3ccccc3F)C2)cc1 (stereo unspecified)	14	-13	-4	-18	20	3	x
CN(C(=O)C=Cc1ccco1)c1ccccc1	-33	8	-8	-18	-3	2	x
COc1ccc(OC)c(NC(=O)c2cc3c(Cl)nc4ccccc4c3s2)c1	6	-67	18	65*	30	-26	20
NC(=O)C1CCN(C2=C(Cl)C(=O)c3ccccc3C2=O)CC1	94*	7	11	73*	-7	1	98*
O=C(NCc1ccccc1)NC1(C(=O)N2CCCC2)CCCCC1	8	2	-9	16	-19	13	x
COc1ccc(/C=C2\SC(=S)N(CCCC(=O)NNC(=O)c3ccccc3O)C2=O)cc1	90*	42	6	71*	13	-1	72*
O=C(COC(=O)c1ccco1)c1ccc(F)cc1	-23	1	4	-41	-45	-2	x
CC(=O)n1cc([C@H]2C=C(C(=O)NCc3ccccc3)O[C@@H](OCc3ccc(CO)cc3)C2)c2ccccc21	34	13	13	55*	-11	-1	47*
Cc1ccc(-c2csc(NC(=O)c3cc([N+](=O)[O-])ccc3N3CCOCC3)n2)cc1	-7	-27	21	-6	26	-16	x
COCCCNc1nc(N)c([N+](=O)[O-])c(Nc2ccccc2OC)n1	6	8	16	43	3	-1	x
O=C(C[C@H]1C[C@H](C(=O)N2CCCCC2)[C@@]2(CCc3ccccc3)c3[nH]c4ccc(Cl)cc4c3CCN2C1=O)NCCN1CCOCC1	10	15	19	80*	5	-10	-2
COc1ccccc1CNC(=O)c1c(N)n(CCCN2CCOCC2)c2nc3ccccc3nc12	-51	25	-6	60*	-13	-2	85*
CCCCN(C)C(=O)c1cc2cc([N+](=O)[O-])cc(OC)c2oc1=O	19	-7	19	-4	-10	11	x
COc1ccc(-c2cc(C(F)F)n3ncc(C(=O)n4ccnc4C)c3n2)cc1	31	23	74*	55*	-3	-32	95*
COc1ccc(-c2sc3ccccc3c2-c2ccc(OCCN3CCCCC3)cc2)cc1	6	-8	30	96*	-9	-14	79*
Cc1c(CCC(=O)N2CCC(C(=O)NCCCCCC(=O)O)CC2)c(=O)oc2cc3oc4c(c3cc12)CCCC4	29	24	28	-10	2	-7	x
SMILES	HIF-2a block	TWEAK Fn14 block	CF NFkB inh	Peg3 prom inh-1	TROY NFkB inh	KKLEB cytotox	Peg3 prom inh-2
O=C(c1ccco1)N1CCN(C(c2ccccc2Cl)c2nnnn2Cc2cccs2)CC1 (stereo unspecified)	19	42	9	52*	7	-6	58*
CCCC(c1nnnn1Cc1ccco1)N1CCN(C2CCCC2)CC1 (stereo unspecified)	9	-14	5	12	9	-4	x
CC(=O)N/C(=C/c1ccc2c(c1)OCO2)C(=O)Nc1ccccc1	-2	-15	17	-19	11	-11	x
Cc1cc(C2=NNC(=NC3CC3)SC2)c(C)n1Cc1ccco1	80*	61*	22	86*	16	-12	90*
COc1ccc(/C=C/C(=O)c2ccc3c(c2)OCCO3)cc1[N+](=O)[O-]	-61	37	0	71*	-34	-5	80*
CN1CCC(N(C)S(=O)(=O)c2ccc(NC(=O)COc3ccc(Br)cc3Cl)cc2)CC1	3	-5	10	71*	-4	-15	71*
O=C(NCC1CCCO1)C(c1ccncc1)N(Cc1ccc(F)cc1)C(=O)CN1C(=O)c2ccccc2S1(=O)=O (stereo unspecified)	6	-5	7	2	-11	1	x
CCOC(=O)CSc1nc2c(sc3ccccc32)c(=O)n1CCCN1CCOCC1	9	-7	-2	9	5	-11	x
C(=C\c1ccco1)/c1nc2ccccc2[nH]1	-187	2	10	-199	-13	-2	x
Cc1ccc(CS(=O)Cc2ccc(C(=O)NCc3cccs3)o2)cc1 (stereo unspecified)	0	13	-4	-9	-29	-8	x
C/C(=N\NC(=O)c1ccc(Br)cc1)c1cccnc1	-93	-19	15	-142	-8	-8	x
COc1ccc(S(=O)(=O)N2CCN(c3ccc(F)cc3)CC2)cc1C(=O)N1CCOCC1	6	4	13	-2	-5	2	x
CCc1ccn2cc(-c3ccc4c(c3)OCO4)nc2c1	60*	-4	-16	84*	66*	-76*	72*
CCC(=O)N1CCc2cc(S(=O)(=O)CCC(=O)NC(C)CC)ccc21 (stereo unspecified)	19	7	-5	-33	3	16	x
COc1cc(/C=C2/SC(=S)N(Cc3ccccc3)C2=O)ccc1OCC(=O)O	-15	-39	25	-6	-12	-2	x
COCc1cc(C)nc(SCC(=O)Nc2cccc(C)c2C)c1C#N	8	10	-9	5	17	14	x
CCOc1ccc(/C=N/NC2=NCCCCC2)cc1	-67	1	0	-72	-1	-2	x
COCCCNCCCOc1ccc(Cl)cc1C(C)(C)C	-1	5	4	62*	12	-2	40
O=C(CCc1ccccc1)NC(NC(=S)Nc1ccc(Br)cc1)C(Cl)(Cl)Cl (stereo unspecified)	15	-4	16	53*	24	9	38
